# Source: PubChem
# SMN2 splice up: enhancers of SMN2 splice variant expression; HEK293 SMN2-luciferase splicing reporter, luminescence, 30-36 h; Potency, µM (highest dose often 46.1 µM), for the others: at the highest dose activity change, positive = activation, hits mostly activators; 210,000 compounds, 2.8% hits; note: % of control where 0% means no effect; nearly all actives have a fitted effect of over 55% in size
#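 HEK293 cells carry an SMN2 […]–luciferase reporter in which exon 7 inclusion puts luciferase in frame. Cells were plated 10-12 h before compound addition, then incubated 30-36 h at 37C. ONE-Glo luminescence was read; sodium butyrate at 4.5 mM final served as control.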
# NPC1 prom act: activates the NPC1 promoter; Huh7 NPC1 promoter luciferase reporter, 24 h; 320,000 compounds, 2.4% hits; Potency, µM (highest dose often 9.22 µM), without a hit: at the top dose activation, actives largely listed as activators; note: % of control where 0% means no effect; nearly all actives have a fitted effect of over 60% in size
#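 Quantitative HTS used a cell-based reporter: Huh7 cells stably bearing the NPC1 promoter upstream of luciferase were treated with compounds for 24 h, and promoter activation was read as luminescence.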
# FLuc counter: counter-screen for miR-21 project: firefly luciferase inhibitors or activators. P08659. purified FLuc, Km substrates, luminescence inhibition. Potency, µM (highest dose often 57.5 µM), without a hit: at the top dose activity change, negative = inhibition, usual class: inhibitors. 360,000 compounds, 6.9% hits;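 note: plate controls were vehicle for no effect and reference inhibitor for full effect; nearly all actives have a fitted effect of over 55% in size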
# Target sequence (P08659 whole entry, looked up): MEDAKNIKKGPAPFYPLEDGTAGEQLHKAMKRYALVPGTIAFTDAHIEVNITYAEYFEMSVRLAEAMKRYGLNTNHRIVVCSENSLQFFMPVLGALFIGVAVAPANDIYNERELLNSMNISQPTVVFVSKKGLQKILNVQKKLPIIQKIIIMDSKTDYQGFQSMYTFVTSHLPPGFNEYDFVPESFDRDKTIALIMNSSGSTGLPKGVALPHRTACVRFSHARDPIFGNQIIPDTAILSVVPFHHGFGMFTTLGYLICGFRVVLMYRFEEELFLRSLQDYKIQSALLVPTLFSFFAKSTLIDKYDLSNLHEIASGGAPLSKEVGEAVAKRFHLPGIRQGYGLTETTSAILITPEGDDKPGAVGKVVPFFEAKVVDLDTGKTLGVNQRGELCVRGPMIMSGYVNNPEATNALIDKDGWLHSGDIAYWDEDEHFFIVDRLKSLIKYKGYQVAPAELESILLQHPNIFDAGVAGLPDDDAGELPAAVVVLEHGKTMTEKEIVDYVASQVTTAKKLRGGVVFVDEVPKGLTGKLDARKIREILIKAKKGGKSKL
#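 Purified P. pyralis luciferase (10nM final) with 10uM D-luciferin and 10uM ATP (Km levels) in 50mM Tris acetate pH 7.5, 10mM Mg acetate, 0.01% Tween-20, 0.05% BSA; qHTS 6-point titration, ~60 µM downward; luminescence read.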
# Rab9 prom act: Rab9 promoter activation | Huh7 Rab9 promoter-luciferase reporter, luminescence, 24 h | Potency, µM (top dose mostly 9.22 µM), without a hit: top-dose activation, negative = inhibition, actives largely listed as activators | 320,000 compounds, 2.8% hits | AID 485297; note: % of control where 0% means no effect; nearly all actives have a fitted effect of over 60% in size
#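 Quantitative HTS format; Huh7 Rab9-luciferase reporter cells (1500/well) receive compound 2 h post-plating, incubate 24 h at 37 °C, then get luciferase reagent for 10 min before luminescence reading.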
# ELG1 genotox: inducers of genotoxicity in HEK293T ELG1-luciferase cells | HEK293T ELG1-luciferase reporter, luminescence, 16 h | Potency, µM (top dose mostly 46 µM), without a hit: at the top dose activity change, positive = activation, most hits filed as activators | 330,000 compounds, 1.3% hits | AID 504466; note: % of control where 0% means no effect; nearly all actives have a fitted effect of over 60% in size
#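 Reporter readout depends on ELG1 protein level, which increases with genetic stress. After 16 hr compound exposure at 37 °C, luciferase activity was quantified using ONE-Glo.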
# p53 reactivation: mutant p53 re-activation in reporter cells | 320,000 compounds, 0.063% hits | H1299 p53-A138V BP100-luciferase reporter, luminescence, 24 h | Potency, µM (doses to about 92.2 µM), without a hit: top-dose activity change, positive = activation, hits mostly activators; note: % of control where 0% means no effect; nearly all actives have a fitted effect of over 45% in size
#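 p53-null H1299 cells stably carrying temperature-sensitive p53-A138V and a BP100-luciferase reporter were pinned with compounds (4-point, 1:5 series) and held 24 hrs at 37 deg C. Luminescence was read 10 min after detection reagent.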
# * marks the source's active call; other numbers are inactive results; ? = inconclusive; / = no result shown; [ ] = remark or other dose. An excerpt weighted towards active compounds, which were near 7.4% of everything screened. Calls come from the whole dose curve; as a rule, active = well fitted curve in the direction sought with a large enough effect; inconclusive = small, poorly fitted or top-dose-only effect, or another doubt; inactive = no such curve, though single readings can be large; an effect the other way counts as inactive or inconclusive. Potency is the fitted concentration of half-maximal effect.
SMILES,SMN2 splice up,NPC1 prom act,FLuc counter,Rab9 prom act,ELG1 genotox,p53 reactivation
O=C(Nc1ccc2c(c1)OCO2)Nc1cnccn1,58%,15%,?,12%,?,?
CC(C)(C)C1CCc2c(sc3nc(SCC(=O)O)nc(N)c23)C1 (stereo not given),/,18%,2.4µM*,11%,?,2%
Cc1cccc(Cn2c(SCc3ccc(C(=O)NCc4ccccc4)cc3)nc3cccnc32)c1,/,/,2%,/,/,/
CCCC[C@H]1COCCS(=O)(=O)N1Cc1ccc(Br)cc1,/,0%,4%,-1%,1%,/
Cc1ccc(C(=O)Nc2ccc(Br)c(C(F)(F)F)c2)cc1,33%,?,13µM*,?,-1%,28%
c1csc(-c2nc3ccccn3c2Nc2ccc3c(c2)OCCO3)c1,-5%,/,?,/,/,/
CNc1nc2c(-c3ccc(Cl)cc3)nnn2c2ccccc12,/,23%,2%,26%,?,4%
c1cncc(CNc2cccc(-c3nc4ccccc4[nH]3)c2)c1,0.89µM*,2.8µM*,7.6µM*,2.5µM*,?,15%
CN(CCCNC(=O)COc1cc(=O)n(C)c2ccccc12)Cc1ccccc1,6%,0%,3%,-6%,9%,-9%
NC(=O)c1cn(-c2ccccc2)nc1-c1cc2ccccc2oc1=O,-6%,-1%,3%,-4%,2%,-2%
COc1cccc(/C=N/n2c(=S)n(C)c3ccccc32)c1OC,-25%,-3%,11µM*,-5%,3%,2%
COc1ccccc1CNc1nc(-c2ccco2)nn1S(=O)(=O)c1ccc2ccccc2c1,/,/,-9%,/,/,/
Nc1nc2c(s1)CCc1c-2cnn1-c1ccccc1,11µM*,0.79µM*,6.7µM*,?,-11%,-37%
O=C(N/N=C/c1cn(-c2ccccc2)nc1-c1cc2ccccc2o1)c1cccnc1,4µM*,?,2.1µM*,?,?,?
Cc1ccc(CCNC(=O)c2ccc3c(c2)nc2n3CCOC2)cc1,/,/,-18%,/,/,/
Cc1cccc(/C=N/NC(=O)c2cc(-c3cccnc3)nc3ccccc23)c1,15%,-7%,-3%,-1%,-4%,-3%
CCOc1ccc(C(=O)N/N=C/c2ccc(SC)cc2)cc1,?,2%,-8%,-4%,7%,-13%
N/C(Cc1cccs1)=N\OC(=O)COc1ccc(Cl)cc1Cl,41%,28%,15µM*,23%,16µM*,28%
COc1ccc(/C=C(\C#N)C(=O)Nc2ccccn2)cc1,/,-8%,2.1µM*,-7%,?,13%
CN(C)Cc1ccccc1-c1cncnc1NCc1cccnc1,0%,/,/,/,/,/
Oc1ccccc1CNc1ccc(Br)cn1,?,?,9.5µM*,?,-2%,12%
O=C(/C=C/c1ccccc1)N1CCN(c2ccccn2)CC1,-4%,0%,?,1%,5%,7%
COc1ccc(C2=Nn3c(nnc3-c3ccc(OC)cc3)SC2)cc1,?,-30%,-9%,-17%,?,-9%
CCOC(=O)N1CCN(C(=O)CN(C)S(=O)(=O)c2ccc(Cl)cc2)CC1,/,3%,-1%,-2%,-4%,0%
Cc1cccc(OCC(=O)O/N=C(\N)Cc2cccs2)c1,-20%,7%,-20%,0%,-1%,1%
SMILES,SMN2 splice up,NPC1 prom act,FLuc counter,Rab9 prom act,ELG1 genotox,p53 reactivation
Cc1cc(O)c(C(=O)/C=C/c2ccc(C(C)C)cc2)c(=O)o1,/,?,3.4µM*,2.8µM*,?,?
O=C(COc1ccc(F)cc1)OCc1cc(=O)n2nc(-c3cccs3)sc2n1,/,/,-6%,/,/,/
Cn1c(SCc2ccc(F)cc2)nc2ccc(C(=O)NCc3ccccc3)cc21,?,/,-8%,/,/,/
COc1ccc(NC(=O)CSc2nnc(NC(=O)c3ccccc3C(=O)O)s2)cc1,/,-1%,27µM*,-5%,-2%,-1%
Cc1cc(N2CCCCC2)nc2ccc(NC(=O)c3cccc(Cl)c3)cc12,/,/,-1%,/,/,/
Nc1n[nH]c(N)c1N=Nc1ccc2c(c1)OCO2,21%,?,12µM*,?,5%,7%
CCOCC(=O)Nc1ccc(-c2cn3c(C)csc3n2)cc1,/,/,17µM*,/,/,/
COC(=O)/C=C1\S/C(=N/N=C/c2ccccc2)NC1=O,6%,2%,6µM*,-3%,0%,0%
Cc1occc1C(=O)N/N=C/c1ccc(-c2ccccc2)cc1,/,0.32µM*,0.67µM*,0.4µM*,0.16µM*,?
COc1ccc(Nc2c(-c3ccc(C)o3)nc3cc(C)ccn23)cc1,-4%,/,17µM*,/,/,/
Cc1ccc(-c2csc(NC(=O)COC(=O)c3cccc(S(=O)(=O)N4CCOCC4)c3)n2)cc1,/,3.2µM*,11µM*,2.5µM*,?,?
CC1CCCCC1NC(=O)c1cccc(NC2=NC3CS(=O)(=O)CC3S2)c1 (stereo not given),/,-6%,6%,1%,7%,/
COc1ccc(OC)c(Nc2nc(-c3sc(C)nc3C)cs2)c1,-17%,0%,?,1%,-2%,3%
C=CCn1c(C)cc(C(=O)CSc2n[nH]c(N)n2)c1C,?,24%,19µM*,19%,15µM*,16%
Cc1ccc2nc(-c3ccc(NC(=O)COC(=O)c4ccc([N+](=O)[O-])o4)cc3)sc2c1,0.71µM*,0.4µM*,1.3µM*,0.45µM*,1.3µM*,3.2µM*
COc1ccc2nc(/C=N/NC(=O)[C@H](C)NC(=O)OC(C)(C)C)ccc2c1,?,12%,5.4µM*,17%,?,?
COc1ccc(NC(=O)c2cc3ccccc3oc2=O)c(OC)c1,/,2.8µM*,?,2.8µM*,?,25%
CCN(c1ccc(OC)cc1)S(=O)(=O)c1nnc(NC(=O)C2CCCCC2)s1,/,-2%,1%,-2%,2%,-3%
COc1ccc(NC(=O)C2=C(C)Nc3nc(SCc4ccc(Cl)cc4)nn3C2c2cccc(OC)c2OC)cc1 (stereo not given),/,/,-1%,/,/,/
S=C(Nc1ccc2[nH]ccc2c1)NC1CCCCC1,/,2.5µM*,13µM*,2.5µM*,11%,8%
Cc1cc(/C=C(/C#N)c2nc3ccccc3[nH]2)c(C)n1-c1ccccc1C(=O)O,/,0%,?,0%,-3%,2%
